High-throughput results as filed in PubChem BioAssay.
This is a sample that favours compounds with a hit; in the whole collection about 10% have one here.
BAZ2B inh: qHTS Assay for Inhibitors of BAZ2B; Potency, µM (titrated, usually from 114 µM), most hits filed as inhibitors; Bromodomain adjacent to zinc finger domain protein 2B (Homo sapiens), Q9UIF8; actives 4.4% (n = 360,000); AlphaScreen BAZ2B-H3K14Ac peptide displacement; also: nearly all actives have a fitted effect of over 60% in size
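AlphaScreen luminescence quantifies BAZ2B engagement of H3K14Ac peptide; the protein and biotinylated peptide are both at 50 nM final, buffer PBS pH 7.4 with 0.01% Tween-20, all steps at room temperature.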
CtBP-E1A inh: qHTS Assay for Inhibitors of the CtBP/E1A Interaction; CtBP / adenovirus E1A interaction (AlphaScreen); AlphaScreen GST-E1A/His-CtBP binding, 1536-well; stronger effect = lower value; activity change, % (no concentration beside the values); actives 0.49% (n = 340,000); AID 651724, 2012; in the data active = activity change below about -65%; inconclusive = mostly about -30% to -63%
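Homogeneous bead-based format: GST-tagged E1A captured on glutathione donor beads, His-tagged CtBP on nickel acceptor beads; compounds precede bead addition by 2 h at 37 °C.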
HP1b binding inh: HTS for Inhibitors of HP1-beta Chromodomain Interactions with Methylated Histone Tails; Chromobox protein homolog 1 (Homo sapiens), P83916; AlphaScreen HP1-beta / biotin-H3K9me3 peptide binding; Potency, µM (doses to about 114 µM), usual class: inhibitors; actives 0.56% (n = 390,000); AID 540317, 2011; also: nearly all actives have a fitted effect of over 70% in size
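AlphaScreen: HP1-beta (50 nM) preformed 30 min with biotin-H3(1-18)K9me3 peptide (50 nM) in PBS pH 7.4, 0.01% Tween-20. Compound added for 30 min at RT, then streptavidin donor/nickel chelate acceptor beads (10 ug/mL) for 30 min.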
Six1-Eya2 blk: qHTS Assay for Inhibitors of the Six1/Eya2 Interaction; AlphaScreen GST-Six1/His-Eya2 binding, biochemical; stronger effect = lower value; activity change, % (no concentration beside the values); actives 0.56% (n = 360,000); AID 651725, 2012; in the data active = activity change below about -65%; inconclusive = mostly about -30% to -63%
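Six1/Eya2 binding was read as AlphaScreen signal after compounds were pinned into GST-Six1 plus His-tagged Eya2 (5X stock 250/500 nM) in pH 8.0 Tris/NaCl/TCEP buffer, beads added, then incubated 1 h, 37 C, dark.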
G9a inh: qHTS Assay for Inhibitors of Histone Lysine Methyltransferase G9a. Histone-lysine N-methyltransferase EHMT2 (Homo sapiens), Q96KQ7. G9a H3K9 monomethylation, AlphaScreen, 2 h. Potency, µM (highest dose often 102 µM), usual class: inhibitors. actives 8.8% (n = 350,000). AID 504332, 2011; also: nearly all actives have a fitted effect of over 75% in size
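AlphaScreen detection with an anti-monomethyl H3K9 antibody quantified product after a 2 h room-temperature reaction containing 500 nM biotinylated H3K9 peptide, 20 µM SAM and 20 nM enzyme, which had been preincubated 15 min with compound.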
JMJD2A Tudor: qHTS Assay for Inhibitors of JMJD2A-Tudor Domain; Lysine-specific demethylase 4A (Homo sapiens), O75164; AlphaScreen JMJD2A-Tudor / H3K4me3 peptide binding; Potency, µM (series often up to 114 µM), most hits filed as inhibitors; actives 4.4% (n = 390,000); AID 504339, 2011; also: nearly all actives have a fitted effect of over 50% in size
Target sequence (O75164 whole entry, looked up, the tested form may be a part): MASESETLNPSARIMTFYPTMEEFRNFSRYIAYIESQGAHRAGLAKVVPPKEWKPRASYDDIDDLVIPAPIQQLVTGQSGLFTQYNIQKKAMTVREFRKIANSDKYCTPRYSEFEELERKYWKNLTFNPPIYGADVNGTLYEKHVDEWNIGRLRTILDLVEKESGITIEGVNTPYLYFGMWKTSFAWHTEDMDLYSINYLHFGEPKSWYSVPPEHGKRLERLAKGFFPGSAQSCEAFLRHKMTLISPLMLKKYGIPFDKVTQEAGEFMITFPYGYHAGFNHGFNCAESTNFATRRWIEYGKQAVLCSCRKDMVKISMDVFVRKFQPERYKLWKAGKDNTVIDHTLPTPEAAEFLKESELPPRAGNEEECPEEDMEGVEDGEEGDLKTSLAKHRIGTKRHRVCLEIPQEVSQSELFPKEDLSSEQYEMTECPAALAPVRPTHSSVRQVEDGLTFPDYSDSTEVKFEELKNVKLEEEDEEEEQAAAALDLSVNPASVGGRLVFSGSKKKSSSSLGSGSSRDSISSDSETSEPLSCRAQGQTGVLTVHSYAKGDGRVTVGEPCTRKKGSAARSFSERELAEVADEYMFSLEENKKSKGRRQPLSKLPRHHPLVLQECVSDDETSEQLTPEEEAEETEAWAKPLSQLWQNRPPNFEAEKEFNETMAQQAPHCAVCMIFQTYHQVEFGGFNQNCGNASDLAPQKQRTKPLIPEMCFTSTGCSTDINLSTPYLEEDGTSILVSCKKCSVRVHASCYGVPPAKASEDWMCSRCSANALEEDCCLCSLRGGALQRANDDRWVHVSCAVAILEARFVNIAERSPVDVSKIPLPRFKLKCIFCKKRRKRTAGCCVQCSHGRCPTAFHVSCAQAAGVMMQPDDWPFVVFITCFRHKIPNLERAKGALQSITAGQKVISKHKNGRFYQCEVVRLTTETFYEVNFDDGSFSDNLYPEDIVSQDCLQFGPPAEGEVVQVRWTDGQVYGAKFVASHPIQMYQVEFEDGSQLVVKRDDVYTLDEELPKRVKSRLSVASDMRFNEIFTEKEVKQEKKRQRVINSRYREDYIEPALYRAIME
A number is an active result; - = inactive; ? = inconclusive; . = no result shown; ! = a repeat was not active; [ ] = remark or other dose. Unless noted, calls follow the shape of the dose curve; as a rule, active = well fitted inhibition curve with a large enough effect; inconclusive = small, poorly fitted or top-dose-only effect; inactive = no such curve, though single readings can be large or run the other way.

SMILES	BAZ2B inh	CtBP-E1A inh	HP1b binding inh	Six1-Eya2 blk	G9a inh	JMJD2A Tudor
O=C(O)c1ccc(N2CC3CC(C2)c2cccc(=O)n2C3)c(NC(=S)Nc2ccc(Cl)cc2Cl)c1 (centres undefined)	-	-	?	-	10µM	-
Cc1nccn1CC(=O)N/N=C/c1ccccc1O	45µM	-96	-	-81	.	56µM
O=C(CN1CCN(Cc2ccccc2)CC1)Nc1ccc2c(c1)CCC2	-	-	-	-	?	-
O=C(c1ccncc1)N(c1ccc2oc3c(c2c1)CCCC3)S(=O)(=O)c1cccc([N+](=O)[O-])c1	?	-	-	-	3.5µM	?
O=C(Nc1ccc2[nH]c(=O)c(=O)[nH]c2c1)c1cccc(F)c1	-	.	-	.	-	-
COc1ccc(C(CC(=O)Nc2ccc(OC)c(OC)c2)N2Cc3ccccc3C2=O)cc1 (centres undefined)	79µM	.	-	.	-	-
Cc1ccc(F)c(S(=O)(=O)NC(=O)C2(C)CCN2C(=O)Cc2ccsc2)c1 (centres undefined)	.	-	.	-	.	.
COc1ccc2nc(N3CCCCC3)c(C#N)cc2c1	-	-	-	-	-	-
O=[N+]([O-])c1cnc(Sc2ccncn2)s1	-	.	-	-	10µM	-
CSc1ccc(/C=N/n2c(COc3ccccc3)n[nH]c2=S)cc1	?	-	?	-	22.4µM	?
COc1ccc(S(=O)(=O)NCC(=O)Nc2ccc3c(c2)OCCO3)cc1OC	-	-	-	-	50µM	-
Cc1cc2ccccn2c1C(=O)c1ccncc1	-	-	-	-	-	-
CC(C)Oc1ccc(C(=O)N(Cc2ccco2)c2ccccn2)cc1	-	.	-	.	-	-
CN(C)CCOc1ccccc1-c1ccccc1	25µM	-	?	-	-[2.33 µM]	0.89µM
O=C(C1=C[C@@H]2[C@H]3C(=O)N(c4cccc(Cl)c4)C(=O)[C@H]3[C@@H](C(=O)c3ccc(Cl)cc3)N2C=C1)c1ccccc1	-	-	-	-	3.2µM	?
Cc1cc(/C=N/NC(=O)c2ccccc2F)c(C)n1-c1ccccc1	-	-	-	-	50µM	-
O=C(NCCCn1ccnc1)c1ccc(C(F)(F)F)cc1	-	.	-	-	-	-
COc1ccc2nc(NC(=O)CSc3nc(C)cc(C)n3)sc2c1	-	-	-	-	?	-
Cc1ccc2c(c1)c1nnc(SCC(=O)N3CCCc4ccccc43)nc1n2CC(=O)O	-	-88	-	-78	.	-
CCOC(=O)c1cc2c(=O)n3ccccc3nc2n(C)c1=NC(=O)c1c(-c2ccccc2Cl)noc1C	-	.	-	.	-	-
CCOC(=O)c1c(C)n(C)c2ccc(OC)c(NC(=O)CN3CCC(C(=O)OCC)CC3)c12	-	.	-	-	.	-
CCn1c(SCC(=O)Nc2ccc3c(c2)OCO3)nc2c1c(=O)n(C)c(=O)n2C	-	-	-	-	-[2.33 µM]	-
Cc1ccc(S(=O)(=O)NCc2n[nH]c(=S)n2C)cc1	-	-	-	-	31.6µM	7.94µM
COc1ccccc1N1CCN(C(=O)c2cnc(N3CCOCC3)c3ccccc23)CC1	-	.	-	.	-	-
CCOc1ccc(NC(=O)CN(C)S(=O)(=O)c2ccc3[nH]c4c(c3c2)CCCC4)cc1	?	.	-	.	10µM	?
SMILES	BAZ2B inh	CtBP-E1A inh	HP1b binding inh	Six1-Eya2 blk	G9a inh	JMJD2A Tudor
COc1cccc(NC(=O)N2CCC(n3c(C)nc4cccnc43)CC2)c1	-	.	-	.	-	-
CC1(C)C(c2cccs2)=[N+]([O-])C2(CCCCC/C2=N\O)N1O (centres undefined)	-	-	-	-	-	-
CC(=O)Nc1ncc(N=Nc2cccc(C(F)(F)F)c2)s1	-	-	-	?	45µM	-
CC1CCCC(C)N1/N=C/c1ccccc1F (centres undefined)	50µM	-	?	-	3.2µM	3.2µM
O=S1(=O)CCC(NC(=S)N2CCCCC2)C1 (centres undefined)	-	-	-	-	-	-
Nc1cc2c(cc1C(=O)c1cccc(Br)c1)OCCO2	35µM	-	?	-	18µM	45µM
CCOC(=O)c1ccc2c(c1)[n+](CC)c(C)n2-c1ccccc1	?	-	-	-	31.6µM	-
CCN(CC(=O)Nc1c(F)cccc1F)C(=O)c1cc([N+](=O)[O-])ccc1N1CCCCC1	-	-	-	-	14µM	-
O=C1[C@@H]2C(c3cccnc3)=NO[C@@H]2C(=O)N1c1ccc(Br)cc1	-	-	-	-	8.9µM	?
Oc1ccc2ccccc2c1CNc1ccc(Br)cc1	40µM	-	-	-	5µM	?
O=C(CN1CC(=O)Oc2ccccc21)OCC(=O)c1ccccc1	12.6µM	-92.1	-	-90.8	?	20µM
COc1ccccc1CCNC(=O)CCCn1c(=O)c2cccn2c2cccnc21	-	.	-	.	-	-
O=C(N/N=C/c1ccccc1O)c1cccc(C(F)(F)F)c1	?	-81	-	-79	-	?
CC12CCC(C(=O)N/N=C/c3ccc(O)cc3O)(OC1=O)C2(C)C (centres undefined)	-	-88	-	-68	-	?
COc1cccc(C2c3c(ncn(-c4ccccc4)c3=N)Oc3ccc4ccccc4c32)c1 (centres undefined)	.	.	.	.	.	56µM
CC(C)(C)c1cc(CNC2CS(=O)(=O)C[C@@H]2O)cc(C(C)(C)C)c1O (some centres undefined)	?	-	-	-	18µM	-
NS(=O)(=O)c1cccc(NC(=O)COC(=O)CCc2ccccc2)c1	-	-	-	-	-	-
Cc1cc(C)c(Cn2c(C3CC(=O)N(c4ccc(F)cc4)C3)nc3ccccc32)c(C)c1 (centres undefined)	-	.	-	.	?	-
NS(=O)(=O)c1ccc(NC(=O)COC(=O)C2CCCCC2)cc1	-	-	-	-	-[12.7 µM]	-
CC(Sc1nnc(C2CC2)n1N)C(=O)NC1CCCCC1C (centres undefined)	-	-	-	-	-	-
Cc1ccc(N2C(=O)CS(=O)(=O)CC2=O)cc1	-	-	-	-	32µM	-
CCOc1ccc(CCNC(=O)Cn2nc(-c3ccc(C)cc3)ccc2=O)cc1OCC	-	.	-	.	-	-
COC(=O)CN1C(=S)N(c2ccc(OC)cc2)C(=O)/C1=C/c1ccc(N2CCOCC2)cc1	28µM	-	?	-	32µM	?
